How the values were obtained:
Test in all cases: DAPPL (digital affinity profiling via proximity ligation, sequencing); 10 mM Tris-HCl pH 7.5, 50 mM NaCl, 1 mM DTT, 4% glycerol, room temperature, 30 min; GST-TFs on glutathione beads, 16-mer random dsDNA library, 0.1% formaldehyde crosslink after washing; high values mean tight binding
[1] = molecular target: T1, FEV (Homo sapiens, UniProt Q99581 1-238); conditions: protein: recombinant; tags: N-terminal GST; dsDNA, one strand shown
T1 sequence: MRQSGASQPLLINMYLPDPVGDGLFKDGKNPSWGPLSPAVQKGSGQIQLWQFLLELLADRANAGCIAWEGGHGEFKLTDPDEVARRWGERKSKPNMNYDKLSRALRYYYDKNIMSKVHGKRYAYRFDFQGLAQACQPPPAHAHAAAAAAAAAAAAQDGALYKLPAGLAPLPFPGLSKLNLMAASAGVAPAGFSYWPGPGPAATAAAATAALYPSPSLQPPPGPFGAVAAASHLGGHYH
Procedure, shortened: (§1)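 Human transcription factors were made in yeast as GST fusions, captured on glutathione beads and barcoded with DNA. With a tag-only sample included, the pool was incubated with 200 nmole of a random double-stranded 16-mer DNA library in Tris/NaCl/DTT/glycerol buffer at room temperature for 30 min, then crosslinked with 0.1% formaldehyde after washing, ligated by proximity, amplified and sequenced. For binding signal, each hexamer's read frequency for a factor is divided by its frequency for the tag-only sample.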

[2] = molecular target: ETV5 (Homo sapiens, UniProt P41161 1-510); conditions: protein: recombinant; tags: N-terminal GST; dsDNA, one strand shown
Procedure, shortened: as §1

[3] = molecular target: HSF1 (Homo sapiens, UniProt Q00613 1-529); conditions: protein: recombinant; tags: N-terminal GST; chain copies: 3; dsDNA, one strand shown
Procedure, shortened: as §1

[4] = molecular target: T2, SPIC (Homo sapiens, UniProt Q8N5J4 1-248); conditions: protein: recombinant; tags: N-terminal GST; dsDNA, one strand shown
T2 sequence: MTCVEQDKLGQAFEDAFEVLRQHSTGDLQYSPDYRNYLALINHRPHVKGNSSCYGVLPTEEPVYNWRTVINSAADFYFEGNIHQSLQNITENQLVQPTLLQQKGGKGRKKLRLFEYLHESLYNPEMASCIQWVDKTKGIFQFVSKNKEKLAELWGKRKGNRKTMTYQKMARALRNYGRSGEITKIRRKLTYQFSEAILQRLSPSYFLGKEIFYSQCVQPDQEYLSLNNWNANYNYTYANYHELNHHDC
Procedure, shortened: as §1

[5] = molecular target: ELF4 (Homo sapiens, UniProt Q99607 1-663); conditions: protein: recombinant; tags: N-terminal GST; dsDNA, one strand shown
Procedure, shortened: as §1

[6] = molecular target: T3, ELK4 (Homo sapiens, UniProt P28324-2 1-405); conditions: protein: recombinant; tags: N-terminal GST; dsDNA, one strand shown
T3 sequence: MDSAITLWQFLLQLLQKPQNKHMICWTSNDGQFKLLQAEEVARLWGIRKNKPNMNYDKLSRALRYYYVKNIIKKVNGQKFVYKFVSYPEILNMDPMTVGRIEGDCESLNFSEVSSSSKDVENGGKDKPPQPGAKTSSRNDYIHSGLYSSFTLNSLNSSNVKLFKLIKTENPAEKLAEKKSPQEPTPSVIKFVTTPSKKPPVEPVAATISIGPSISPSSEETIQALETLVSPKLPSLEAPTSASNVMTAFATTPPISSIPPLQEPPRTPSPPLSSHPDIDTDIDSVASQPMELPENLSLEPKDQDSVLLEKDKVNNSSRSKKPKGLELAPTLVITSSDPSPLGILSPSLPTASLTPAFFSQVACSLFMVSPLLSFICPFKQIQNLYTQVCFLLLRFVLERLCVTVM
Procedure, shortened: as §1

[7] = molecular target: T4, ETV2 (Homo sapiens, UniProt O00321 1-342); conditions: protein: recombinant; tags: N-terminal GST; dsDNA, one strand shown
T4 sequence: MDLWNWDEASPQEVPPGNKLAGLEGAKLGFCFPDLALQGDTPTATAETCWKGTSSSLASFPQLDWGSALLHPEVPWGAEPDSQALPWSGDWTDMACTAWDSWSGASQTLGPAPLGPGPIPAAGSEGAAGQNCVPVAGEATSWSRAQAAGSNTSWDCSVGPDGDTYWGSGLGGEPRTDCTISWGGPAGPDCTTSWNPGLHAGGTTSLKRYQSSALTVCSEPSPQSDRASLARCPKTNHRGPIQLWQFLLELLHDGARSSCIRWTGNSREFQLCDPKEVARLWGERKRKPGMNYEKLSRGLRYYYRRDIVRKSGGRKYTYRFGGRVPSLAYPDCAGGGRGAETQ
Procedure, shortened: as §1

[8] = molecular target: T5, ELF3 (Homo sapiens, UniProt P78545 1-371); conditions: protein: recombinant; tags: N-terminal GST; dsDNA, one strand shown
T5 sequence: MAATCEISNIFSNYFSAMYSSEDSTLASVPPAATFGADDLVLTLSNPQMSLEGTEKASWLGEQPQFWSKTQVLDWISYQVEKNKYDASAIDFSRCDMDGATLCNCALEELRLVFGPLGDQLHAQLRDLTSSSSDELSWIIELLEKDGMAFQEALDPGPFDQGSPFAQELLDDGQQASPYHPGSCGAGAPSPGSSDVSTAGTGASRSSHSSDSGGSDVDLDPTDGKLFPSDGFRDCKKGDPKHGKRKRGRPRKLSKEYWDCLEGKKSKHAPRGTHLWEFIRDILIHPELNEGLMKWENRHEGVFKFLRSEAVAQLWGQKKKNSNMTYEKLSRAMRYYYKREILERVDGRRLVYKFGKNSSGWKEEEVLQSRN
Procedure, shortened: as §1

[9] = molecular target: CRX (Homo sapiens, UniProt O43186 1-299); conditions: protein: recombinant; tags: N-terminal GST; dsDNA, one strand shown
Procedure, shortened: as §1

[10] = molecular target: ETV1 (Homo sapiens, UniProt P50549 1-477); conditions: protein: recombinant; tags: N-terminal GST; dsDNA, one strand shown
Procedure, shortened: as §1

[11] = molecular target: T6, ERF (Homo sapiens, UniProt P50548 1-548); conditions: protein: recombinant; tags: N-terminal GST; dsDNA, one strand shown
T6 sequence: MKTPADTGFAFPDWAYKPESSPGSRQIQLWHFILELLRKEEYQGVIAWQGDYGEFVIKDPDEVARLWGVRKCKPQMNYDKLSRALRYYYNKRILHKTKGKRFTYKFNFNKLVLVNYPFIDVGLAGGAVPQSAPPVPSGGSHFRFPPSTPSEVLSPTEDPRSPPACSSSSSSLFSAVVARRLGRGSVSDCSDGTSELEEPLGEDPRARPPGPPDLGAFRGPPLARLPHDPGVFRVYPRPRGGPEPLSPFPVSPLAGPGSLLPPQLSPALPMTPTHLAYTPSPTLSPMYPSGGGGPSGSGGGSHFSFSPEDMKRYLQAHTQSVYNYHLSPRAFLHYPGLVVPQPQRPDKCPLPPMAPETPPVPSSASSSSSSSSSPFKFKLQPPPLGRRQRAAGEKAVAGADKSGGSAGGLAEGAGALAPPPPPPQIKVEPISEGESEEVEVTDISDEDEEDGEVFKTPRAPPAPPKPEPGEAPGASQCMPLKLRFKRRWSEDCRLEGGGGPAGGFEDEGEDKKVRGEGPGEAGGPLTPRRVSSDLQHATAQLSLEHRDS
Procedure, shortened: as §1

[12] = molecular target: T7, ETV3L (Homo sapiens, UniProt Q6ZN32 1-361); conditions: protein: recombinant; tags: N-terminal GST; dsDNA, one strand shown
T7 sequence: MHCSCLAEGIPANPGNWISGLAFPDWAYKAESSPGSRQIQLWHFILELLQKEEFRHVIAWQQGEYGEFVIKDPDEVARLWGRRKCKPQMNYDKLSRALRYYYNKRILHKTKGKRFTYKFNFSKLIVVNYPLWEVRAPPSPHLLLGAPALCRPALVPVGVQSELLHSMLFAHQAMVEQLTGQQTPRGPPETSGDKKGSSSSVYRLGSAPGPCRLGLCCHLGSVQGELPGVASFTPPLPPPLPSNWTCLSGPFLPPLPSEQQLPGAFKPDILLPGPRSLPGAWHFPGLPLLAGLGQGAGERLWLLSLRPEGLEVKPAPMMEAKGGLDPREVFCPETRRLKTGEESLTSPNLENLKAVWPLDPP
Procedure, shortened: as §1

[13] = molecular target: T8, ETS2 (Homo sapiens, UniProt P15036 1-469); conditions: protein: recombinant; tags: N-terminal GST; dsDNA, one strand shown
T8 sequence: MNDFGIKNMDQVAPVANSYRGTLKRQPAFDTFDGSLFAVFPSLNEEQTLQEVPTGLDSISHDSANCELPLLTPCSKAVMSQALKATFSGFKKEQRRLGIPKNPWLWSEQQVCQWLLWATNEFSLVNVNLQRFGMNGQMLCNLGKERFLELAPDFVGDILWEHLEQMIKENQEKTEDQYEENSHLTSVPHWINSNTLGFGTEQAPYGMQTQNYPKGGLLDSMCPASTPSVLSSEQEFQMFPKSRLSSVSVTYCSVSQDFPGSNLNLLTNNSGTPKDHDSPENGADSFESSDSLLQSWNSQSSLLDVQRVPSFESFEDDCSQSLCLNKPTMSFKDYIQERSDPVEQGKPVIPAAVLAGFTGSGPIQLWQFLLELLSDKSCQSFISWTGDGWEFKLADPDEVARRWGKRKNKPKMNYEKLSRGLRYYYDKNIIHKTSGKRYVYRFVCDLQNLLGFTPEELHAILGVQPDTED
Procedure, shortened: as §1

[14] = molecular target: T9, SPDEF (Homo sapiens, UniProt O95238 1-335); conditions: protein: recombinant; tags: N-terminal GST; dsDNA, one strand shown
T9 sequence: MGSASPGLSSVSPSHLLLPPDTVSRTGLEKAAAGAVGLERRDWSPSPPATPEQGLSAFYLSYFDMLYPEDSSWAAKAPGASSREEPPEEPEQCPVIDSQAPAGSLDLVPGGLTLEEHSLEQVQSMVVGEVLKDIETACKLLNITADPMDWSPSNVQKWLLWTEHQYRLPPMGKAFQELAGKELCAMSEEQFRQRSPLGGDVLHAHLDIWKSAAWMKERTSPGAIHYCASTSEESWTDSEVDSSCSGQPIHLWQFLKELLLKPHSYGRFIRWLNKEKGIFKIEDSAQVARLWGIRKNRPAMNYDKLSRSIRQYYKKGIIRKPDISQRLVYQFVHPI
Procedure, shortened: as §1

[15] = molecular target: T10, ETV7 (Homo sapiens, UniProt Q9Y603 1-341); conditions: protein: recombinant; tags: N-terminal GST; dsDNA, one strand shown
T10 sequence: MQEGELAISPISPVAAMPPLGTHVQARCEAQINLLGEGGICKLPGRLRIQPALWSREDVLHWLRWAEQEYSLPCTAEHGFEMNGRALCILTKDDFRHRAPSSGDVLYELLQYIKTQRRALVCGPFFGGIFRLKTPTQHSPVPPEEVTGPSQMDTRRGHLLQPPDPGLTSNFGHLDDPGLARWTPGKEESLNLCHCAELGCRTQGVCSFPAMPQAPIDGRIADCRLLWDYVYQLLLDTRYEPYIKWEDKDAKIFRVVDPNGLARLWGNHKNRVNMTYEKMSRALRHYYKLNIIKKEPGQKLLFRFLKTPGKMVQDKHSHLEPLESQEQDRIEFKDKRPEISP
Procedure, shortened: as §1

[16] = molecular target: T11, ELF5 (Homo sapiens, UniProt Q9UKW6-2 1-255); conditions: protein: recombinant; tags: N-terminal GST; dsDNA, one strand shown
T11 sequence: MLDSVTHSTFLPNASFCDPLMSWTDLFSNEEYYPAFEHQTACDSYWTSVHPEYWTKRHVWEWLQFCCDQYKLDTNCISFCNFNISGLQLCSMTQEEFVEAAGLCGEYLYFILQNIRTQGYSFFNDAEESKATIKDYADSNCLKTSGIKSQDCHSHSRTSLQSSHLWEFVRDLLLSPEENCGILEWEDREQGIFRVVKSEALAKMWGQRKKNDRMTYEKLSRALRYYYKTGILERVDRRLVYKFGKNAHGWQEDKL
Procedure, shortened: as §1

[17] = molecular target: T12, ETV3 (Homo sapiens, UniProt P41162-2 1-143); conditions: protein: recombinant; tags: N-terminal GST; dsDNA, one strand shown
T12 sequence: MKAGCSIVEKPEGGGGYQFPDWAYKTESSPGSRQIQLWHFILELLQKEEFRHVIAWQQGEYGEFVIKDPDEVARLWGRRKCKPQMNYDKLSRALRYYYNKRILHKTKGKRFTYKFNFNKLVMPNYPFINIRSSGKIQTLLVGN
Procedure, shortened: as §1

[18] = molecular target: ETV6 (Homo sapiens, UniProt P41212 1-452); conditions: protein: recombinant; tags: N-terminal GST; dsDNA, one strand shown
Procedure, shortened: as §1

Sequence of ETV1 (P50549 whole entry): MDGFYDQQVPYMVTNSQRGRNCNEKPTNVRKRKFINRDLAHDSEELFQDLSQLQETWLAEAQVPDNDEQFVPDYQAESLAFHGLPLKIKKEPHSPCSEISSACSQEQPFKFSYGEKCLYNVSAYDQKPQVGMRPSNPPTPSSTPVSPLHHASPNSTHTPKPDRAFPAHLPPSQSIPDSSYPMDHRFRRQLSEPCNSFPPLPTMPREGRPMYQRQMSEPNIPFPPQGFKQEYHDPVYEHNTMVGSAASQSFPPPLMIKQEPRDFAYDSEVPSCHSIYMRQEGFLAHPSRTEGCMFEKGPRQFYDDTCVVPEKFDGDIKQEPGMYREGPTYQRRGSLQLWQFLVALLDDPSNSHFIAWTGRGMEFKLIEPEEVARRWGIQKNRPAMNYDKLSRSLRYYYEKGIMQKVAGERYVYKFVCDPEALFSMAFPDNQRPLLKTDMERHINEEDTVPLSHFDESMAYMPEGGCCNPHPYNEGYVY
Sequence of ETV6 (P41212 whole entry): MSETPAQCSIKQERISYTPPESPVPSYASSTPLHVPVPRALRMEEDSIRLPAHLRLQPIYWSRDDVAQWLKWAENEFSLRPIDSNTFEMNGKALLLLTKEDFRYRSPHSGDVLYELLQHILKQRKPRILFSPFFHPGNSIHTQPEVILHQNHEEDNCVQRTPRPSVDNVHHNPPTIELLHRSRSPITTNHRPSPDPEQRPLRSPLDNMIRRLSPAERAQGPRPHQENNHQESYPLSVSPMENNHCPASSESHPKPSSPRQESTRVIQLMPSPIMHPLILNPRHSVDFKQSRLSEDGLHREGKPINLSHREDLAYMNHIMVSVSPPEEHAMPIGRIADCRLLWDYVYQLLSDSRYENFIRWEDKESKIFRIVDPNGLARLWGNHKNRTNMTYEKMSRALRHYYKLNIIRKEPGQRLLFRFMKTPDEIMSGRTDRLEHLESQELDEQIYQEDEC
Sequence of ETV5 (P41161 whole entry): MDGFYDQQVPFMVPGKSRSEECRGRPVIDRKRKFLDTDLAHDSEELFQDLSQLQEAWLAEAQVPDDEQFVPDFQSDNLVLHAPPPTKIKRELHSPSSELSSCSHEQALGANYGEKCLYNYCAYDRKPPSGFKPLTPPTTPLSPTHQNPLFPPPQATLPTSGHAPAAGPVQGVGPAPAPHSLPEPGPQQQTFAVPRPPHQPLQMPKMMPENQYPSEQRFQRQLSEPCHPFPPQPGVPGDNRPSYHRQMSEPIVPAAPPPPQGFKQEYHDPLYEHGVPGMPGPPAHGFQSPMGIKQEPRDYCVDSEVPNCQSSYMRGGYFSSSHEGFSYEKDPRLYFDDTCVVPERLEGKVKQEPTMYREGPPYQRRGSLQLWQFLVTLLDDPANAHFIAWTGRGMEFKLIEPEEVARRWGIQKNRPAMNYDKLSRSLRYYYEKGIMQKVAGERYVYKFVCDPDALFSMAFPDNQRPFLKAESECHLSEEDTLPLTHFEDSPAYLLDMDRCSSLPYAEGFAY
Sequence of ELF4 (Q99607 whole entry): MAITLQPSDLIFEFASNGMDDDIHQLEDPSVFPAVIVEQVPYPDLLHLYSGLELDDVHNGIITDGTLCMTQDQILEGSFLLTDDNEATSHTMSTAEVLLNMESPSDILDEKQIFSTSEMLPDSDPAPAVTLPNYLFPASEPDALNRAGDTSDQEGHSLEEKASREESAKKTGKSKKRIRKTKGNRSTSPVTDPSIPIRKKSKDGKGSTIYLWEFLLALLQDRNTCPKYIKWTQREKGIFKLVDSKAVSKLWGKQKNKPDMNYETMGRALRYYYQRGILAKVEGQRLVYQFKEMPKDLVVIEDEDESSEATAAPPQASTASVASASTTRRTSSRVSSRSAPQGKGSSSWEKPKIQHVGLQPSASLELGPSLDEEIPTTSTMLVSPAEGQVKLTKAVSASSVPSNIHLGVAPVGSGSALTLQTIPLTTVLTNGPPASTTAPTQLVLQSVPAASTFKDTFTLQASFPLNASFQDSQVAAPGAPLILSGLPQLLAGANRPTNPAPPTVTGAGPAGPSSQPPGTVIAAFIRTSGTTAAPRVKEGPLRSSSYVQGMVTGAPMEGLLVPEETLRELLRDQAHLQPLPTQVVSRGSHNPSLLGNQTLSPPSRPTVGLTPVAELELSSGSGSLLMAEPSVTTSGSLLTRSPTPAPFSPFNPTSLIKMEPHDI
Sequence of CRX (O43186 whole entry): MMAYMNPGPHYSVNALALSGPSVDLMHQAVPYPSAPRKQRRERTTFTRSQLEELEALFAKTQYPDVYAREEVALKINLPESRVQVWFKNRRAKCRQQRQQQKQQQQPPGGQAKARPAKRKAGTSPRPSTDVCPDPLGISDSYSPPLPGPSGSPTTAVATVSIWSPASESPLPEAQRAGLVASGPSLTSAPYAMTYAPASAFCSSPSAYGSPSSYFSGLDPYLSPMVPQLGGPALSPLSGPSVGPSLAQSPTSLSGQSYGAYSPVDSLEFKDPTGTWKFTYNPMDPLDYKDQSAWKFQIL
Sequence of HSF1 (Q00613 whole entry): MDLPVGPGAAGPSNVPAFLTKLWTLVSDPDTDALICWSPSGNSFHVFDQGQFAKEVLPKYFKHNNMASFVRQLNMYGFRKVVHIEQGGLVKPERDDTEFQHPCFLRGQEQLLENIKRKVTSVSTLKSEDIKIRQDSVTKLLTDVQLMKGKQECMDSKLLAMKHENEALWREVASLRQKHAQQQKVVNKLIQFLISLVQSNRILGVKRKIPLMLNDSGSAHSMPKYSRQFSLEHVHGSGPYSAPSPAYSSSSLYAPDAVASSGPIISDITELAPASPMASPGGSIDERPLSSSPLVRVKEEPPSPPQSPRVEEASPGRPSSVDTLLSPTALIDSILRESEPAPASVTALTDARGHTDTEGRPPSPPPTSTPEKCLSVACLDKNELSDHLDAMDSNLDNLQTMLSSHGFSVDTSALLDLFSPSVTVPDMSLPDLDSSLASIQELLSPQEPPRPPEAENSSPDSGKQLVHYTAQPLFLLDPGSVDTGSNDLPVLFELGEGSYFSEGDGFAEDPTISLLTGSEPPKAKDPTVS

In the case of AATGCA, the binding signal [1] is reported as 1.31 fold enrichment (6-mer frequency, TF over GST control), the binding signal [2] is reported as 1.29 fold enrichment (6-mer frequency, TF over GST control) and the binding signal [3] is reported as 1.11 fold enrichment (6-mer frequency, TF over GST control). The binding signal [4] was 1.28 fold enrichment (6-mer frequency, TF over GST control), the binding signal [5] was 1.3 fold enrichment (6-mer frequency, TF over GST control) and the binding signal [6] was 1.31 fold enrichment (6-mer frequency, TF over GST control). For the same sequence, the binding signal [7] was 1.25 fold enrichment (6-mer frequency, TF over GST control), the binding signal [8] was 1.33 fold enrichment (6-mer frequency, TF over GST control) and the binding signal [9] was 1.14 fold enrichment (6-mer frequency, TF over GST control). The binding signal [10] was 1.25 fold enrichment (6-mer frequency, TF over GST control), the binding signal [11] was 1.3 fold enrichment (6-mer frequency, TF over GST control) and the binding signal [12] was 1.28 fold enrichment (6-mer frequency, TF over GST control). For the same sequence, the binding signal [13] was 1.28 fold enrichment (6-mer frequency, TF over GST control), the binding signal [14] was 1.23 fold enrichment (6-mer frequency, TF over GST control) and the binding signal [15] was 1.3 fold enrichment (6-mer frequency, TF over GST control). For the same sequence, the binding signal [16] was 1.31 fold enrichment (6-mer frequency, TF over GST control), the binding signal [17] was 1.25 fold enrichment (6-mer frequency, TF over GST control) and the binding signal [18] was 1.37 fold enrichment (6-mer frequency, TF over GST control).

From article PMC7862700, “An all-to-all approach to the identification of sequence-specific readers for epigenetic DNA modifications on cytosine”
